The record followed here is PubChem BioAssay (NCI).

Structures are written as SMILES. About 83,000 compounds went through this panel and 20% of them were active in at least one assay; those are over-represented in the sample as a whole.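 For each line, cells grew in 96-well plates with the test compound present at a single concentration for 48 hours.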 A number with no mark means an inactive call. Calls of active or inactive are those of the source. How the source made its calls: active means growth percent below 10; inactive means the rest.

Common to all, as to assay: NCI-60 one-dose screen, 48 h (100 = growth as untreated, 0 = no growth, -100 = all killed)
Settings in all cases: 10 µM unless noted

Assay [1] concerns SK-MEL-2 melanoma.
Assay [2] has as its system EKVX NSCLC.
In assay [3] the test system is SN12C renal.
Assay [4] deals with UO-31 renal.
Assay [5] relates to TK-10 renal.
In assay [6] the test system is ACHN renal.
The subject of assay [7] is CAKI-1 renal.
Assay [8] deals with A498 renal.
Assay [9] deals with CCRF-CEM leukemia.
The test system of assay [10] is MOLT-4 leukemia.
Assay [11] concerns SR leukemia.
In assay [12] the test system is RPMI-8226 leukemia.
The test system of assay [13] is OVCAR-8 ovarian.
Assay [14] concerns OVCAR-5 ovarian.
Assay [15] concerns OVCAR-4 ovarian.
The test system of assay [16] is SK-OV-3 ovarian.
The test system of assay [17] is IGROV1 ovarian.
Assay [18] relates to OVCAR-3 ovarian.
The subject of assay [19] is HS 578T breast.
Assay [20] has as its system NCI/ADR-RES ovarian.

Take `Cc1ccc(N=Nc2c(N)nn3c(-c4cc5cc(Br)ccc5oc4=O)ccnc23)cc1`: the growth in assay [1] is 108%; in assay [2] it was 72.2%; in assay [3], 35.6%; in assay [4], 79.8%; in [5], 81.9%; in [6], 54.4%. The growth is 80.8% in [7]; 51.9% in assay [8]; 99.8% in assay [9]; 98.6% in [10]; 50.2% in [11]; 93.5% in assay [12]. Moreover, the growth was 54% in assay [13]; 54.8% in assay [14]; 102% in assay [15]; 98.6% in [16]; 45.2% in assay [17]; 108% in assay [18]. Further, the growth in assay [19] was 69.4%; in [20] it was 29%.

Consider `O=C(N/N=C/c1ccsc1)c1[nH]c2ccc(Br)cc2c1-c1ccccc1`, for which the growth is -82.8% (active) in assay [1]; -26.3% (active) in assay [2]; -87.5% (active) in [3]; -49.4% (active) in [4]; -13.3% (active) in assay [5]; -28% (active) in assay [6]. The growth in assay [7] is -21.8% (active); in assay [8], -48.1% (active); in assay [9], 6.69% (active); in [10], -8.25% (active); in [11], 2.42% (active); in assay [12], 1.5% (active). For the same compound, the growth is -49.4% (active) in assay [13]; -57.4% (active) in assay [14]; -30.8% (active) in assay [15]; -36.9% (active) in [16]; -57% (active) in [17]; -72.9% (active) in [18]. Moreover, the growth in [19] was -13.3% (active); in assay [20] it was -42% (active).

On to `COc1cc(CNC(=O)C[C@H](C)CCC=C(C)C)ccc1OCc1cn(-c2ccc(Br)cc2)nn1`, for which the growth in assay [1] is 78%; in assay [2], 79%; in assay [3] it was 71.6%; in assay [4], 62.9%; in assay [5] it was 109%; in assay [6] it was 56.4%. For the same compound, the growth is 28.8% in assay [7]; 105% in assay [8]; 61.1% in assay [9]; 70% in assay [10]; 63.8% in assay [11]; 69.3% in assay [12]. Also, the growth was 47.5% in [13]; 105% in [14]; 49.5% in assay [15]; 64% in assay [16]; 89.9% in assay [17]; 105% in assay [18]. Also, the results for the growth in assay [19] and in assay [20] were 73.8% and 52.1%, respectively.

As to `O=C(Nc1ccc(-c2ccc3c(c2)NC(=O)/C3=C\c2ccc[nH]2)cc1)Nc1cccc(Cl)c1`, the growth was -52.8% (active) in assay [1]; -19.6% (active) in [2]; 40.7% in [3]; 10.5% in assay [4]; -12.1% (active) in [5]; -19.6% (active) in [6]. In addition, the growth in assay [7] is -14.9% (active); in [8], 21.6%; in assay [9] it was 13.7%; in assay [10], 5.1% (active); in assay [11], 6.39% (active); in assay [12], 18.2%. Besides, the growth in assay [13] was -34.5% (active); in [14] it was -68.3% (active); in assay [15] it was 6.87% (active); in [16], 3.23% (active); in assay [17] it was -62.2% (active); in assay [18], 2.44% (active). Also, the growth in assay [19] is 21.9%; in assay [20] it was -37.9% (active).

Take `COc1ccc2[nH]c(O)c(N=Nc3nc(-c4ccccc4)cs3)c2c1`: the growth was 83.7% in assay [1]; 14.4% in [2]; 2.85% (active) in assay [3]; 4.1% (active) in [4]; 25.5% in assay [5]; -16.5% (active) in assay [6]. For the same compound, the growth in [7] was 14%; in assay [8], -34.8% (active); in assay [9], 44%; in assay [10], 42.5%; in assay [11] it was 27%; in assay [12] it was 58.6%. The growth is 6.68% (active) in assay [13]; 53.2% in [14]; -7.14% (active) in assay [15]; -17.4% (active) in assay [16]; 36.1% in [17]; -2.28% (active) in assay [18]. Moreover, the growth in assay [19] was 41.6%; in assay [20], 3.46% (active).

Take `COc1ccc(/C=C/C(=O)c2ccc(OC)c(S(N)(=O)=O)c2)c(C(F)(F)F)c1`: the growth in assay [1] was 60.8%; in assay [2], 14.5%; in assay [3], 8.16% (active); in assay [4], 25.6%; in [5] it was 77.9%; in assay [6], 9.82% (active). In addition, the growth in assay [7] was 24.7%; in assay [8], 195%; in [9], 2.27% (active); in assay [10], -0.0099% (active); in assay [11] it was 0.801% (active); in assay [12], 3.98% (active). Besides, the growth in assay [13] is 6.69% (active); in assay [14], 3.65% (active); in assay [15], 18.6%; in assay [16] it was 66.6%; in [17], 1.64% (active); in assay [18] it was 15.8%. In addition, the growth in assay [19] was 49.3%; in [20], -31.4% (active).
